Source: PubChem BioAssay (Tox21)
“And” between values parts separate entries of the source, which are not always exact repeats. Equal values may be shown once. Results filed as inconclusive are left out. The source made the active and inactive calls. Calls follow the shape of the full dose curve.

Assay: qHTS assay to identify small molecule antagonists of the sonic hedgehog signaling (Shh) pathway (AID 1259369); also: nearly all actives have a fitted effect of over 45% in size
Settings: NIH/3T3 Gli1-Luc reporter, Shh antagonist, luminescence 24 h; series mostly up to 92.4 µM; activity change, negative = inhibition: at the top concentration
From the text: U.S. Tox21 Program National Center for Advancing Translational Sciences [NCATS] NIH Chemical Genomics Center [NCGC] U.S. Environmental Protection Agency [EPA] National Institutes of Environmental Health Sciences [NIEHS] National Toxicology Program [NTP] U.S. Food and Drug Administration [FDA] Tox21 Assay Overview: The sonic hedgehog (Shh) pathway is essential for normal embryonic development. Dysregulation of the Shh pathway can cause severe developmental defects in organs. Therefore chemicals that interfere with the pathway are potential developmental toxicants. A cell line designated 3T3Gli1-Luc (DMB/OARSA/CFSAN/FDA, Laurel, MD), a NIH/3T3 derived clone containing stably integrated Gli1-Luc reporter is used to detect chemical interference of the Shh pathway, by changes in the expression of the firefly Luc gene under the control of the Gli1 transcriptional response element. This cell line was used to screen Tox21 libraries for identifying and prioritizing the potential developmental toxicants that interfere Shh pathway. Conditioned medium-stimulated mode was used to screen for chemicals inhibiting Shh signaling.
Tox21 Assay Protocol Summary: 3T3 Gli1-Luc cells were dispensed at 2,000 per well in 5uL of culture medium into white solid bottom 1536-well plates (Greiner Bio-One, Monroe, NC) using a Multidrop Combi (Thermo Scientific, Waltham, MA) dispenser. The assay plates were incubated at 37 C and 5% CO2 for 4hr, and then 23nL of compounds dissolved in DMSO and positive control were transferred using a Pintool station (Wako, San Diego, CA). The compound transfer was followed by the addition of 1ul conditioned medium or assay buffer using two separate tips of Flying Reagent Dispenser (FRD, Aurora Discovery, San Diego, CA). The assay plates were incubated at 37C and 5% CO2 for 24hr. For luciferase read, 4uL of Amplite Luciferase reporter gene assay reagent (AAT Bioquest, Inc. Sunnyvale, CA) was added to each well of the assay plates using FRD and incubated at room temperature for 30min. The luminescence signal was measured using a ViewLux plate reader (Perkin Elmer, Shelton, CT).
% is scaled to controls: 0 for no effect and ±100 for the full control effect; potency is read from the fitted curve at half-maximal effect.

| Structure (SMILES) | activity change, negative = inhibition | Potency |
| --- | --- | --- |
| C1CCCC1 | 17.8% (inactive) | – |
| CC[C@H]1O[C@]2(CC[C@@H]1C)C[C@@H]1C[C@@H](C/C=C(\C)C[C@@H](C)/C=C/C=C3\CO[C@@H]4[C@H](O)C(C)=C[C@@H](C(=O)O1)[C@]34O)O2 | 41.6% (inactive) | – |
| [Cl][Au]([Cl])[Cl] | – | 0.172 µM (active) |
| CC[C@H](c1ccc(O)cc1)[C@@H](CC)c1ccc(O)cc1 | – | 7.7 µM (active) |
| O=c1[nH]cnc2nc[nH]c12 | 1.82% [at 42.5 µM] (inactive) | – |
| CCOC(=O)O[C@H](C)OC(=O)c1ccc2c(c1)cc(C(=O)NC1CCN(C(C)C)CC1)n2Cc1cc(-c2ccc(Cl)s2)on1 | – | 9.05 µM (active) |
| CCCCCCCC/C=C\CCCCCCCCOCCO | – | 14.1 µM (active) |
| O=C(NO)C1(NS(=O)(=O)c2ccc(Oc3ccc(F)cc3)cc2)CCOCC1 | -27% (inactive) | – |
| CCCCCCCCCCCCCCCCCC[N+](C)(C)C | – | 0.274 µM (active) |
| CC(NN)c1ccccc1 (stereo not given) | 19.3% [at 19 µM] (inactive) | – |
| O=C1Cc2cc(CCN3CCN(c4nsc5ccccc45)CC3)c(Cl)cc2N1 | – | 29.8 µM (active) |
| NC(=NCCCCCCN=C(N)/N=C(\N)Nc1ccc(Cl)cc1)/N=C(\N)Nc1ccc(Cl)cc1 | – | 21.5 µM (active) and 27.2 µM (active) and 19.2 µM (active) |
| Oc1ccc2c(c1)-c1ccccc1C2 | – | 13.7 µM (active) |
| C=CC(=O)OCC(CO)(COC(=O)C=C)COC(=O)C=C | – | 1.54 µM (active) and 3.86 µM (active) |
| C[C@@H](NCCCc1cccc(C(F)(F)F)c1)c1cccc2ccccc12 | – | 18.8 µM (active) |
| Cc1cc(O)c(C(C)(C)C)cc1C(C)(C)C | – | 48.6 µM (active) |
| O=c1[nH]sc2cc(Cl)ccc12 | -123% [at 42.5 µM] (inactive) | – |
| CC(C)(C)c1ccc(C(=O)CCCN2CCC(OC(c3ccccc3)c3ccccc3)CC2)cc1 | – | 11.9 µM (active) |
| c1ccc(CSCc2ccccc2)cc1 | -9.32% (inactive) | – |
| COC(=O)C1=C(C)NC(C)=C(C(=O)OCC(C)C)C1c1ccccc1[N+](=O)[O-] (stereo not given) | – | 12.2 µM (active) |

| Structure (SMILES) | activity change, negative = inhibition | Potency |
| --- | --- | --- |
| CCCCCCC[N+](CC)(CC)CCCCc1ccc(Cl)cc1 | – | 0.168 µM (active) |
| O=C(c1ccc(O)cc1O)c1ccc(O)cc1O | – | 17.2 µM (active) and 24.3 µM (active) |
| CC(C)n1nc(-c2cc3cc(O)ccc3[nH]2)c2c(N)ncnc21 | – | 1.5 µM (active) |
| CC(C)=CCOc1ccc(/C=C/C(=O)c2ccc(OCC=C(C)C)cc2OCC(=O)O)cc1 | -4.23% [at 42.5 µM] (inactive) | – |
| C[C@]12CCC(=O)C=C1CC[C@@H]1[C@@H]2[C@@H](O)C[C@@]2(C)[C@H]1CC[C@]2(O)C(=O)COC(=O)CCC(=O)O | -23.4% [at 42.5 µM] (inactive) | – |
| c1cc(C(c2ccc(OCC3CO3)cc2)c2ccc(OCC3CO3)cc2)ccc1OCC1CO1 (stereo not given) | – | 54.5 µM (active) |
| On1ccccc1=S | – | 0.762 µM (active) |
| O=C1CCCCCN1SSN1CCCCCC1=O | – | 9.69 µM (active) |
| CCN(CC)CCCC(C)Nc1c2ccc(Cl)cc2nc2ccc(OC)cc12 (stereo not given) | – | 29.8 µM (active) |
| N=C1N=C(N)c2ccccc21 | – | 8.63 µM (active) |
| NC(=O)NS(=O)(=O)c1ccc(N)cc1 | 20.1% [at 42.5 µM] (inactive) | – |
| CCC(C)Nc1ccc(NC(C)CC)cc1 (stereo not given) | – | 3.93 µM (active) |
| Cc1cccc(N(C)C(=S)Oc2ccc3c(c2)C2CCC3C2)c1 (stereo not given) | -19.4% [at 42.5 µM] (inactive) | – |
| Cc1ccc2oc(CN(Cc3ccccc3)C(=O)Nc3c(F)cc(F)cc3F)c(-c3ccc(Cl)cc3)c2c1 | 2.63% (inactive) | – |
| CCCCCCCCCOC(=O)c1ccc(O)cc1 | -15.7% (inactive) | – |
| Cc1onc(-c2ccccc2Cl)c1C(=O)N[C@@H]1C(=O)N2[C@@H]1SC(C)(C)[C@@H]2C(=O)O | 3.73% [at 42.5 µM] (inactive) | – |
| CCCCCCCC[P+](CCCCCCCC)(CCCCCCCC)CCCCCCCC | – | 0.483 µM (active) |
| O=C1C=CC(=O)N1 | – | 1.58 µM (active) |
| O=C(OC[C@H]1O[C@@H](OC(=O)c2cc(O)c(O)c(OC(=O)c3cc(O)c(O)c(O)c3)c2)[C@H](OC(=O)c2cc(O)c(O)c(OC(=O)c3cc(O)c(O)c(O)c3)c2)[C@@H](OC(=O)c2cc(O)c(O)c(OC(=O)c3cc(O)c(O)c(O)c3)c2)[C@@H]1OC(=O)c1cc(O)c(O)c(OC(=O)c2cc(O)c(O)c(O)c2)c1)c1cc(O)c(O)c(OC(=O)c2cc(O)c(O)c(O)c2)c1 | – | 5.22 µM (active) |
| CCN(Cc1cccnc1)C(=O)c1cccc(Cl)c1[C@]1(C)C(=O)N(Cc2ccc(OC)cc2OC)c2ccc(Cl)cc21 | – | 28.6 µM (active) |
